An excerpt weighted towards active compounds, which were near 12% of everything screened.
ALDH1A1 inh = ALDH1A1 (human) enzyme inhibition; AID 1030; Potency, µM (top dose mostly 75.3 µM), actives largely listed as inhibitors; Purified ALDH1A1, NADH fluorescence, propionaldehyde substrate; P00352; 220,000 compounds, 7.3% hits; active = well fitted inhibition curve with a large enough effect, not every such curve was filed as active; inconclusive = small, poorly fitted or top-dose-only effect, or another doubt; inactive = no such curve, though single readings can be large or run the other way
Gal4-VP16 FLuc = inhibits Gal4-VP16 luciferase reporter, ROR gamma counter-screen. Drosophila S2 Gal4-VP16 UAS-luciferase, luminescence, 20 h. Potency, µM (highest dose often 53.6 µM), most hits filed as inhibitors. 310,000 compounds, 3.5% hits. AID 2546;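 note: Gal4-VP16 expression switched on by copper sulfate through the metallothionein promoter; nearly all actives have a fitted effect of over 50% in size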
Sfp PPTase inh = inhibitors of Bacillus subtilis Sfp phosphopantetheinyl transferase; Q9F4F7; Biochemical Sfp PPTase activity, qHTS; Potency, µM, usual class: inhibitors; 310,000 compounds, 3.5% hits; AID 1490;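 note: the enzyme is Sfp with the accession as filed and its product quenches rhodamine fluorescence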
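Fluorescence-quenching assay: 15 nM Sfp-PPTase preincubated 15 min at room temperature with compound, then 5 uM rhodamine-CoA and 12.5 uM BHQ-2-labelled YbbR peptide added. Fluorescence (ex 525/em 598 nm) read at start and after 30 min; difference gives rate.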
RORgamma inh = blocks mouse ROR gamma transcriptional activity | P51450 | Drosophila S2 Gal4-RORgamma UAS-luciferase reporter, 20 h | Potency, µM (top dose mostly 53.6 µM), actives largely listed as inhibitors | 310,000 compounds, 5.4% hits; note: nearly all actives have a fitted effect of over 60% in size
Target sequence (P51450 whole entry, looked up, the tested form may be a part): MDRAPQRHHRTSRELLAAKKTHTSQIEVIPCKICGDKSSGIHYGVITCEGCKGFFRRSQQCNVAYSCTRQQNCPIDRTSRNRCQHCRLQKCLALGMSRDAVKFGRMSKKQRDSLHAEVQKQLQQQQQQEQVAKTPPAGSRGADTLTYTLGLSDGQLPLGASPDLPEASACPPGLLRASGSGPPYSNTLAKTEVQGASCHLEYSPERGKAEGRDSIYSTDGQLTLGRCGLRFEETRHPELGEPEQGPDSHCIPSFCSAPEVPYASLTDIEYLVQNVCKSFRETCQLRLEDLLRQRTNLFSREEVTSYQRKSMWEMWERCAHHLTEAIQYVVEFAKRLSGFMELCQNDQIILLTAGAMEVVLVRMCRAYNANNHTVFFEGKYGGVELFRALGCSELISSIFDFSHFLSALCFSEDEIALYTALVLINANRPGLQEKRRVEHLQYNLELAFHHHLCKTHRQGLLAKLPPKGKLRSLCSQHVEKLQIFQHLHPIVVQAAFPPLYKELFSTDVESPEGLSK
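Drosophila S2 cells stably expressing Gal4-DBD/mouse RORγ fusion under metallothionein promoter plus UAS-luciferase; compound 1 h, then 700 uM CuSO4 induction for 20 h at ambient temperature; inhibition read as reduced luminescence.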
PLK1 PBD inh = blocks phosphopeptide binding to human PLK1 polo-box domain. Plk1 PBD binding of FITC phosphopeptide, fluorescence polarization. P53350. 360,000 compounds, 2.8% hits. Potency, µM, hits mostly inhibitors; note: series mostly up to about 57 µM; nearly all actives have a fitted effect of over 65% in size
Hits are given with their value; ! = not confirmed by another sample; [ ] = another dose, or the depositor's remark. Unless noted, calls come from the whole dose curve; as a rule, active = well fitted curve in the direction sought with a large enough effect; inconclusive = small, poorly fitted or top-dose-only effect, or another doubt; inactive = no such curve, though single readings can be large; an effect the other way counts as inactive or inconclusive.

What do the screens show for `COc1cc(/C=C2/CC/C(=C/c3ccc(O)c(OC)c3)C2=O)ccc1O`?
Gal4-VP16 FLuc: inconclusive; Sfp PPTase inh: inconclusive; RORgamma inh: inactive; PLK1 PBD inh: inconclusive

What do the screens show for `Cc1ccc(-n2c([C@@H]3C[C@H]3c3ccccc3)n[nH]c2=S)cc1`?
ALDH1A1 inh: inconclusive; Gal4-VP16 FLuc: inconclusive; Sfp PPTase inh: inconclusive; RORgamma inh: 2.8µM; PLK1 PBD inh: inactive

Results for CCOc1ccc(-c2cnc3ccccc3n2)cc1 ?
Gal4-VP16 FLuc: 8.9µM; Sfp PPTase inh: inactive; RORgamma inh: 3.5µM; PLK1 PBD inh: inactive

What do the screens show for `CCOC(=O)CCCCC(=O)c1[nH]c(=O)[nH]c1CSc1nc(-c2ccccc2)c(C#N)c(=O)[nH]1`?
ALDH1A1 inh: 7.94µM; Gal4-VP16 FLuc: inactive; Sfp PPTase inh: inconclusive; RORgamma inh: inactive; PLK1 PBD inh: inactive

What do the screens show for `COc1cccc(-c2cn(-c3cccc(C(F)(F)F)c3)c(=S)[nH]2)c1`?
Gal4-VP16 FLuc: inconclusive; Sfp PPTase inh: inactive; RORgamma inh: 3.2µM; PLK1 PBD inh: inactive

What do the screens show for `CCc1cc(=O)n2c([nH]c3ccccc32)c1C#N`?
ALDH1A1 inh: inconclusive; Gal4-VP16 FLuc: inactive; Sfp PPTase inh: inactive; RORgamma inh: inactive; PLK1 PBD inh: inactive

Results for Cc1cc(=O)oc2cc(OC3C=CC(C#CC(C)(C)C)OC3CO)ccc12 (stereo not given) ?
ALDH1A1 inh: inactive[13.5 µM]; Gal4-VP16 FLuc: inactive[10 µM]; Sfp PPTase inh: inactive; RORgamma inh: inactive[10 µM]

How did CC(C)(C)SCCNC(=O)/C=C/c1cccc([N+](=O)[O-])c1 do in these assays?
ALDH1A1 inh: 14µM; Gal4-VP16 FLuc: inactive; Sfp PPTase inh: inactive; RORgamma inh: inconclusive; PLK1 PBD inh: inconclusive

Results for COc1cc(C=C2C(=O)c3ccccc3C2=O)cc(OC)c1OC ?
ALDH1A1 inh: 1.6µM; Gal4-VP16 FLuc: inactive; Sfp PPTase inh: inactive; RORgamma inh: inactive; PLK1 PBD inh: 0.67µM

Results for CCCCCC(=O)NNC1=NCC(Cc2ccccc2)S1 (stereo not given) ?
ALDH1A1 inh: inactive; Gal4-VP16 FLuc: inconclusive; Sfp PPTase inh: inactive; RORgamma inh: 1.4µM; PLK1 PBD inh: inactive

Results for S=c1[nH]nc(-c2ccc(Cl)cc2Cl)n1-c1ccc(Cl)cc1 ?
Gal4-VP16 FLuc: inconclusive; Sfp PPTase inh: inactive; RORgamma inh: 6.3µM; PLK1 PBD inh: inconclusive

What do the screens show for `CN(/N=C/c1ccc2c(c1)OCO2)c1ccccc1`?
ALDH1A1 inh: inactive; Gal4-VP16 FLuc: 18µM; Sfp PPTase inh: inconclusive; RORgamma inh: inactive; PLK1 PBD inh: inactive

Results for CC1=NN(c2ccc(C)cc2)C(=O)/C1=C/c1ccc(-c2cc([N+](=O)[O-])ccc2O)o1 ?
Gal4-VP16 FLuc: inactive; Sfp PPTase inh: inactive; RORgamma inh: inconclusive; PLK1 PBD inh: inconclusive

Results for Cc1ccc([N+](=O)[O-])cc1Nc1nc(N2CCCC2)nc(N2CCCC2)n1 ?
Gal4-VP16 FLuc: inactive; Sfp PPTase inh: inactive; RORgamma inh: inactive; PLK1 PBD inh: 18.9µM

How did O=C(O)c1cccc(NC(=S)NC(NC(=O)c2cccc([N+](=O)[O-])c2)C(Cl)(Cl)Cl)c1 (stereo not given) do in these assays?
Gal4-VP16 FLuc: inactive; Sfp PPTase inh: inactive; RORgamma inh: inactive; PLK1 PBD inh: inactive

Results for c1ccc(C(c2ccccc2)N2CC3(CCNCC3)C2)cc1 ?
ALDH1A1 inh: inactive; Gal4-VP16 FLuc: inactive; Sfp PPTase inh: inactive; RORgamma inh: inactive

What do the screens show for `COc1ccc(CNC(=O)CS(=O)Cc2nc(-c3ccc(C)cc3)oc2C)cc1` (stereo not given)?
ALDH1A1 inh: inconclusive; Gal4-VP16 FLuc: inactive; Sfp PPTase inh: inactive; RORgamma inh: 13µM; PLK1 PBD inh: inactive

Results for CCCn1nnnc1NC(=O)CSc1ccc(Cl)cc1 ?
ALDH1A1 inh: inactive; Gal4-VP16 FLuc: 2.2µM; Sfp PPTase inh: inactive; RORgamma inh: 0.89µM; PLK1 PBD inh: inactive

Results for C=CCn1c(SCC(=O)NNC(=S)Nc2ccccc2)nnc1-c1ccccc1 ?
Gal4-VP16 FLuc: inactive; Sfp PPTase inh: inactive; RORgamma inh: inconclusive; PLK1 PBD inh: inactive

What do the screens show for `CCCCc1nc2c(c3c1C[C@H](C)OC3)CN(C(=O)COC)CC2`?
ALDH1A1 inh: inactive[13.5 µM]; Sfp PPTase inh: inactive

Results for O=C(CCC(=O)CCN1CCCCC1)CCN1CCCCC1 ?
ALDH1A1 inh: 0.631µM; Gal4-VP16 FLuc: inactive; Sfp PPTase inh: inactive; RORgamma inh: inactive; PLK1 PBD inh: inactive

Results for Cc1ccc(C(=O)CCNc2cccc(Br)c2)o1 ?
ALDH1A1 inh: inconclusive; Gal4-VP16 FLuc: inconclusive; Sfp PPTase inh: inactive; RORgamma inh: inactive; PLK1 PBD inh: inactive

How did CCC(C)NCCCOc1ccc(C)cc1OC (stereo not given) do in these assays?
ALDH1A1 inh: inactive; Gal4-VP16 FLuc: inactive; Sfp PPTase inh: inactive; RORgamma inh: inactive; PLK1 PBD inh: inactive

Results for CCOc1ccc(C(C(=O)NCC2CCCO2)N(Cc2cccs2)C(=O)c2snc(C(N)=O)c2N)cc1 (stereo not given) ?
Gal4-VP16 FLuc: inactive; Sfp PPTase inh: inactive; RORgamma inh: inactive; PLK1 PBD inh: inactive

How did O=C(CSc1ccc2nnc(-c3cccnc3)n2n1)NCc1ccco1 do in these assays?
ALDH1A1 inh: inconclusive; Gal4-VP16 FLuc: inconclusive; Sfp PPTase inh: 50.1µM; RORgamma inh: inactive; PLK1 PBD inh: inactive

Results for O=C(O)c1nnsc1-c1ccc(-c2snnc2C(=O)O)cc1 ?
ALDH1A1 inh: 3.98µM

Results for N#Cc1cccc(NC(=O)N2CC[C@@]3(CCCN(S(=O)(=O)c4ccccc4)C3)C2)c1 ?
ALDH1A1 inh: inactive; Gal4-VP16 FLuc: inactive; Sfp PPTase inh: inactive; RORgamma inh: inactive

How did CC1(C)[C@@H](CC(=O)O)CCC[C@@H]1CC(=O)O do in these assays?
ALDH1A1 inh: inactive[13.5 µM]

What do the screens show for `Cc1noc(C)c1-c1nccc(NC2CC2)n1`?
ALDH1A1 inh: inactive; Gal4-VP16 FLuc: inactive; Sfp PPTase inh: inactive; RORgamma inh: inactive

Results for Cc1cnc(CNc2ncncc2-c2ccc(N(C)C)cc2)cn1 ?
ALDH1A1 inh: inactive; Gal4-VP16 FLuc: inactive; Sfp PPTase inh: 79.4µM; RORgamma inh: inactive

How did C=CCOC(=O)C1=C(C)NC(SC)=C(C#N)C1c1ccc(OCC)cc1 (stereo not given) do in these assays?
ALDH1A1 inh: 20µM; Gal4-VP16 FLuc: inactive; Sfp PPTase inh: inactive; RORgamma inh: inactive; PLK1 PBD inh: inactive

What do the screens show for `COc1ccc(CN(C)CC(=O)Nc2ccc(N3CCOCC3)cc2)cc1OC`?
ALDH1A1 inh: inactive; Gal4-VP16 FLuc: inactive; Sfp PPTase inh: inactive; RORgamma inh: inactive; PLK1 PBD inh: inactive

Results for Cc1cc(NC(=O)Cc2ccsc2)ccc1Br ?
Gal4-VP16 FLuc: inactive; Sfp PPTase inh: inactive; RORgamma inh: inactive; PLK1 PBD inh: inactive

How did COc1ccc(NC(=O)COC(=O)CNS(=O)(=O)c2ccc(C)cc2)c(OC)c1 do in these assays?
ALDH1A1 inh: inactive; Gal4-VP16 FLuc: inactive; Sfp PPTase inh: inactive; RORgamma inh: inactive; PLK1 PBD inh: inactive

How did CC(C)(C)c1ccc(OCCNC(=S)Nc2ccccc2)cc1 do in these assays?
ALDH1A1 inh: inactive; Gal4-VP16 FLuc: inactive; Sfp PPTase inh: inactive; RORgamma inh: inactive; PLK1 PBD inh: inactive

Bioassay records as filed in PubChem.
